Consider 40 sequences from the supplement of paper PMC6555819.

For the assay, the system named is FXR:RXRa (NR concentration 270 nM, RXRa partner concentration 90 nM). Put plainly: PBM binding z-score (relative to random genomic background probes); higher = stronger binding; sequences stand for … in GC…GCGATTGACAGCGTAGAATGAAGG
In short, it runs like this: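 Probes were double-stranded and carried 34-nt variable regions with direct-repeat seeds, single-nucleotide variants, half-site ablations and random human genomic background sequences, printed on custom Agilent 4×180K protein-binding microarrays. Arrays were incubated 1 h with ligand-free nuclear receptor dimers in PBS pH 7.4, 2% milk, 0.02% Triton X-100, 1 mM DTT, 0.2 mg/mL BSA and 0.4 mg/ml salmon testes DNA. Antibodies against each partner (one per run) detected binding, and scanned fluorescence was regression-normalized. Binding z-scores use the random background probes as reference.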
Turning to CCTAGCAGGCCAATCTGGGTGACTCAAGGCTTGA, the PBM binding z-score is -0.438.
Sequence CGAACTAGGTCAGAACTGGACAGTGAAGGATGAT returned a PBM binding z-score of 0.671.
The sequence GGAACGAGGGCATTCGAGTTGATGGCATGGCGAT had a PBM binding z-score of 1.48.
With TCAGACAGGTGAAGGTAACTCCGGTACGCAGTCG, the PBM binding z-score stood at 0.787.
The sequence CGTCCCAGGTCAATGCTAGGTCAGTGAAAGCATT displayed a PBM binding z-score of 4.29.
As for TCATATAGGTAAACAGGTGGAAGTCCGTAAGTTA, the PBM binding z-score is 0.72.
As for CCAGACAGGTGAAAGGTAACCCAGTCTGGTACGC, the PBM binding z-score is 0.66.
Sequence CTACCAAGCTGAACAAGGTCGTTGATTACTATTC returned a PBM binding z-score of 0.51.
As for GGAACGAGGGCGTTCGAGTTGATAGCATGGCGAT, the PBM binding z-score was -0.0904.
The value for CAGCCTAGGTCTGGGCCAGTATAGGAGGAACGTT was -0.847.
Turning to GGAGACAGGTGAAACGCAGGTAACTCAGGGTGGC, the PBM binding z-score came out at 0.0373.
In the case of TAGCCTAGGTCATGGGCCGGTATACCACGCGAAC, the PBM binding z-score was 4.76.
The sequence CAAACTCGGTCACAGAGGTCAAAGTCCGTGCGTA displayed a PBM binding z-score of 5.99.
For CCTACTGCGCCACGAAAGGTCATTGATTCAGTGA, the PBM binding z-score was found to be 3.86.
GCGTACGGGTCAAAGGTTATAGCATGAATAGAAT showed a PBM binding z-score of 7.58.
For the sequence CCATACGGGTCACGAGGTTATAGCACGACGAGCG, the PBM binding z-score is 6.99.
TCATATAGGTAAATGCTAGGTGAAATTCCGATCT returned a PBM binding z-score of 0.456.
Sequence CGAACGAGGGGATGAGTTGATAGCAAATGCCGAT came in with a PBM binding z-score of 0.0387.
Take GCATATAGGTGATACAAGGTGAAAGTCCGATTGT: the PBM binding z-score amounted to 1.98.
Sequence CCGACTGCGGCAAAGGTTACCATACTCAGTACGA showed a PBM binding z-score of 0.819.
Turning to ACTATTAGTTGTGACGAGGGCAACCGATAGGTTG, the PBM binding z-score was -0.101.
Turning to TCGAGTAGGTTACCAATGGGGCATTCCGCTTTCT, the PBM binding z-score is 0.135.
CGAACTAGGTCCTCCAGGACAGTGAATACATTGA yielded a PBM binding z-score of -0.16.
The value for TCAAGTAGGTTACCAATGGGGCATTCAGCTTTCT was 0.176; that for GCTGTTAGGTCAACTGATGGTCAGCTAAAGCTCG was 4.8; that for TCATATAGGTAAACAGGTGCAAGTCCGTAAGTTA was 0.886.
Take TCTTGTAGATCAATAGAGGATAAGAAAGTGCGCT: the PBM binding z-score turned out to be 0.574.
With TTACCAGGGTGAAGGTCGTTGATCCCTCTGTAGA the figure was 1.98; with GCTAGCAGGCCATTTTGGTCACTCAATGACGGGC, -0.64.
In turn, CGTCCAAGGTCAATGCTAGGTCAGTGTAAGCATT registered a PBM binding z-score of 6.38.
Sequence TATACAGCGTCAAAGGCCAGAGTACGAATGTCGA yielded a PBM binding z-score of -0.579.
On to ATCTCGAGGTAAAGTTCAGTGAAAGATCGATAGA, for which the PBM binding z-score is 1.3.
Sequence CATACAGGGTCAGCTAGGCCAGTGTAGGGACGGC had a PBM binding z-score of 4.16.
The sequence ATATGTAGGTTATCGCGTCATTCAGTTTGCGCAT came in with a PBM binding z-score of 0.694.
The value for CCGACTGGGGTAAAGGTTACCATACTCAGTACGA was 1.25; that for TAGCCTAGGTCATGCGGGCCAGGATAGTGTCGGC was 3.94.
As for CCTAGTAGGTCAAGGTCACACACGCTATAGGTAC, the PBM binding z-score came to 6.32.
In the case of TCGAGTAGGTTACCATTGGGGCATTCAGCTTTCT, the PBM binding z-score was determined as 0.101.
TTACCAAGGTGGGCTGAGGTCGTTGATCCAACTC: the PBM binding z-score was 1.56.
As to AGAATGACGTTATACGTAGATCAGGGAAGAAAGT, the PBM binding z-score is -0.751.
